CYP2C19 inhib = blocks human cytochrome P450 2C19 | CYP2C19 Supersomes, luciferin-H EGE luminescence, 30 min | AID 778 | 21% of 96,000 active | inhibition, % at 5 µM;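 active means CYP2C19 inhibition above a set limit at 5 µM in the primary screen, cut at about 50% in these data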;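 further: plate controls were negative control wells for no effect and 2.5 mM tranylcypromine positive control for full effect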
Target sequence (P33261 whole entry, looked up): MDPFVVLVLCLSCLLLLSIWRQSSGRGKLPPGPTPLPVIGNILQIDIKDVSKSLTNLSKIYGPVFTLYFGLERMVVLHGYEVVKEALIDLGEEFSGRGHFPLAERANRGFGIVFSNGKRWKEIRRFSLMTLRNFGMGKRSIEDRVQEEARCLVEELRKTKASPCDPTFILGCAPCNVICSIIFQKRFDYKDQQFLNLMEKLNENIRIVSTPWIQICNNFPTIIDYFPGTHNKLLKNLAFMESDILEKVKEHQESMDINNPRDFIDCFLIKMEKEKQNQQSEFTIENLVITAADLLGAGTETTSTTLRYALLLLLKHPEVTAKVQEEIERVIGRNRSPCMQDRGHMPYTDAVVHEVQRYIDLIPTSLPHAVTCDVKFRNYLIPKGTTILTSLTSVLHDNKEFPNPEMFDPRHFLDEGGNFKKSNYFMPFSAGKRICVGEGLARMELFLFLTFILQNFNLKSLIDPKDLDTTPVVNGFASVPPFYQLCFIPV
sEH inhibitor = soluble epoxide hydrolase (human) inhibition; recombinant human sEH enzymatic activity assay; inhibition, % at 2 µM; 0.34% of 91,000 active; in the data active means inhibition above about 80%
sEH act = activators of human soluble epoxide hydrolase | P34913 | purified human sEH enzymatic activity, activator screen | activation, % at 2 µM | 0.04% of 91,000 active | AID 717; in the data active means activation above about 37%
CYP2C19 activ = cytochrome P450 2C19 (human) activation | P33261 | recombinant CYP2C19, luciferin-H EGE luminescence; active compounds read high; 0 = fully inhibited enzyme, 1 = untreated enzyme | activation factor at 5 µM | 96,000 tested, under 10 active;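 active means activation factor of at least 2 at 5 µM in the primary screen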;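 further: 0 = wells with 2.5 mM tranylcypromine and 1 = vehicle-only wells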
CYP2C9 inhib = blocks human cytochrome P450 2C9; inhibition, % at 5 µM; 20% of 96,000 active; AID 777; CYP2C9 Supersomes, luciferin-H conversion, luminescence;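 active means blocking of liver enzyme CYP2C9 beyond about 50% at 5 µM, limit read from the data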
CYP2C9 act = CYP2C9 (human) activation. recombinant CYP2C9, luciferin-H conversion, luminescence; active compounds read high; factor 1 = untreated enzyme, 0 = blocked. activation factor at 5 µM. P11712. 1.4% of 96,000 active;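 active means activation factor of 2 or more for CYP2C9 at a 5 µM dose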;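 further: 0 = sulfaphenazole-blocked wells and 1 = vehicle-only wells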
An asterisk follows results filed as active. A selection: hits, their analogues and other compounds. The true share with any hit is near 27%.

`Cc1cccc(NC(=O)CSc2nnc(-c3ccccc3)n2N)c1` gave CYP2C19 inhib 4, sEH inhibitor -2, sEH act 4, CYP2C19 activ 1, CYP2C9 inhib 15 and CYP2C9 act 0.8.
C=CCn1c(SCc2ccccc2C#N)nnc1-c1cc(Br)ccc1O was read as CYP2C19 inhib 99*, sEH inhibitor 4, sEH act -4, CYP2C19 activ 0, CYP2C9 inhib 78* and CYP2C9 act 0.2.
COC(=O)C1=C(C)NC(C)=C(C(=O)OC)C1c1ccc(OC(=O)c2ccco2)cc1 was read as CYP2C19 inhib 12, sEH inhibitor 21, sEH act -21, CYP2C19 activ 0.9, CYP2C9 inhib 57* and CYP2C9 act 0.4.
Screening Cc1c(Cl)cccc1-n1c(SCC(=O)NCc2cccs2)nnc1-c1ccncc1 returned CYP2C19 inhib 97*, sEH inhibitor 23, sEH act -22, CYP2C19 activ 0, CYP2C9 inhib 77* and CYP2C9 act 0.2.
For COC(=O)c1ccc(OCC(=O)c2ccccc2OC)cc1 the results were CYP2C19 inhib 90*, sEH inhibitor -15, sEH act 14, CYP2C19 activ 0.1, CYP2C9 inhib 45 and CYP2C9 act 0.6.
`CC(NC(=O)c1ccco1)C(=O)N1CCc2ccccc2C1` (stereo not drawn) gave CYP2C19 inhib 28, sEH inhibitor -29, sEH act 29, CYP2C19 activ 0.7, CYP2C9 inhib -4 and CYP2C9 act 1.
For COc1ccc(OC)c(C(=O)N2CCC(C(=O)c3ccc(F)cc3)CC2)c1 the results were sEH inhibitor 6 and sEH act -5.
Screening CCCOc1ccccc1C1NC(=O)NC(C)=C1C(=O)OCCOC (stereo not drawn) returned CYP2C19 inhib 54*, sEH inhibitor -4, sEH act 7, CYP2C19 activ 0.5, CYP2C9 inhib 22 and CYP2C9 act 0.8.
Screening CC(=O)NC12CC3CC(C)(C1)CC(NC(C)=O)(C3)C2 returned CYP2C19 inhib 12, sEH inhibitor 2, sEH act -3, CYP2C19 activ 0.9, CYP2C9 inhib 3 and CYP2C9 act 1.
`Cc1occc1C(=O)Nc1cccc(C(=O)NCc2ccccc2)c1` gave CYP2C19 inhib 68*, sEH inhibitor 10, sEH act -10, CYP2C19 activ 0.3, CYP2C9 inhib 93* and CYP2C9 act 0.1.
`COC(=O)C1CCN(C(=O)Cc2ccc(Br)cc2)CC1` gave CYP2C19 inhib 90*, sEH inhibitor -11, sEH act 10, CYP2C19 activ 0.1, CYP2C9 inhib 19 and CYP2C9 act 0.8.
Screening O=C(O/N=C/C1=C(Cl)c2ccccc2CC1)c1ccc(F)cc1 returned CYP2C19 inhib -10, sEH inhibitor 1, sEH act 0, CYP2C19 activ 1.1, CYP2C9 inhib 28 and CYP2C9 act 0.7.
COc1ccc(S(=O)(=O)N(Cc2ccccc2)Cc2nc3ccccc3c(=O)[nH]2)cc1 was read as CYP2C19 inhib 55*, sEH inhibitor -2, sEH act 4, CYP2C19 activ 0.4, CYP2C9 inhib 49 and CYP2C9 act 0.5.
`Cc1ccc(NC(NC(=O)c2cccs2)C(Cl)(Cl)Cl)cc1C` (stereo not drawn) gave CYP2C19 inhib 12, sEH inhibitor -6, sEH act 9, CYP2C19 activ 0.9, CYP2C9 inhib 56* and CYP2C9 act 0.4.
C=C(C)Cn1c(SCC)nc2ccccc2c1=O was read as CYP2C19 inhib 88*, sEH inhibitor -7, sEH act 4, CYP2C19 activ 0.1, CYP2C9 inhib 35 and CYP2C9 act 0.7.
`COc1ccc(OC)c(N2C(=O)CC(Cc3cc(C)cc(C)c3)C2=O)c1` (stereo not drawn) gave sEH inhibitor 3 and sEH act -4.
`CCOC(=O)COc1ccc(S(=O)(=O)Nc2ccc3c(c2)OCO3)cc1` gave CYP2C19 inhib 86*, sEH inhibitor 10, sEH act -8, CYP2C19 activ 0.1, CYP2C9 inhib 67* and CYP2C9 act 0.3.
Screening Cc1nc2nc(NCc3cccs3)nn2c(C)c1Cl returned CYP2C19 inhib -3, sEH inhibitor -11, sEH act 8, CYP2C19 activ 1, CYP2C9 inhib 10 and CYP2C9 act 0.9.
Screening COc1ccc(C(O)c2nccn2Cc2ccccc2)cc1OC (stereo not drawn) returned CYP2C19 inhib 41, sEH inhibitor 11, sEH act -9, CYP2C19 activ 0.6, CYP2C9 inhib -8 and CYP2C9 act 1.1.
CCN(CC)C(=O)CSc1nc2sc(C)c(C)c2c(=O)[nH]1 was read as CYP2C19 inhib 6, sEH inhibitor 13, sEH act -13, CYP2C19 activ 0.9, CYP2C9 inhib 21 and CYP2C9 act 0.8.
For COc1cccc(Cn2nnc(C(=O)Nc3cc(C)ccc3OC)c2N)c1 the results were CYP2C19 inhib 14, sEH inhibitor 1, sEH act 0, CYP2C19 activ 0.9, CYP2C9 inhib -26 and CYP2C9 act 1.3.
CCC(C(=O)NCc1ccco1)N(C(=O)CNS(=O)(=O)c1ccccc1)c1ccc(OC)cc1 (stereo not drawn) was read as CYP2C19 inhib 34, sEH inhibitor 2, sEH act -4, CYP2C19 activ 0.7, CYP2C9 inhib 10 and CYP2C9 act 0.9.
Screening COC(=O)c1c(NC(=O)Cc2cccs2)sc2c1CCCC2 returned CYP2C19 inhib 22, sEH inhibitor 1, sEH act 0, CYP2C19 activ 0.8, CYP2C9 inhib 35 and CYP2C9 act 0.7.
For CC1(C)CC(=O)C(CCC(=O)c2ccccc2)C(C)(C)N1 (stereo not drawn) the results were CYP2C19 inhib 0, sEH inhibitor 14, sEH act -14, CYP2C19 activ 1, CYP2C9 inhib -6 and CYP2C9 act 1.1.
Screening CCCCC(=O)Nc1cccc(NC(=O)c2ccccc2Br)c1 returned CYP2C19 inhib 58*, sEH inhibitor 6, sEH act -2, CYP2C19 activ 0.4, CYP2C9 inhib 73* and CYP2C9 act 0.3.
Screening CCCn1nnnc1NCc1ccccc1OCc1ccc(F)cc1 returned CYP2C19 inhib 88*, sEH inhibitor -20, sEH act 21, CYP2C19 activ 0.1, CYP2C9 inhib 89* and CYP2C9 act 0.1.
Screening Cc1ccc(NC(NC(=O)c2cccs2)C(Cl)(Cl)Cl)cc1 (stereo not drawn) returned CYP2C19 inhib 95*, sEH inhibitor 7, sEH act -5, CYP2C19 activ 0.1, CYP2C9 inhib 99* and CYP2C9 act 0.
For Cc1ccc(NC(=O)N2CCC(C(=O)NCC(C)C)CC2)cc1 the results were CYP2C19 inhib -22, CYP2C19 activ 1.2, CYP2C9 inhib -16 and CYP2C9 act 1.2.
For C=CCn1c(Sc2nncn2C)nc2c1c(=O)[nH]c(=O)n2C the results were sEH inhibitor 1 and sEH act -1.

Screening data deposited in PubChem by several laboratories.
